The text below walks through data of PubChem BioAssay (EPA / NIEHS).

Broadly, the AC50 is the concentration at which the activity in the assay is half-maximal.

Values joined by “and” are separate entries in the source; they are usually repeats but may differ in a detail not shown here. Identical values can stand only once. Where a structure was tested more than once in an assay, its records may differ in their call. Active and inactive are the calls of the source. The calls were made as follows: active = hit-call score of the fitted dose curve at least 0.9, where 1 is the maximum; inactive = score below 0.9.

Read-out in this assay: Monocyte Chemoattractant Protein-1 (MCP1), CCL2 (gene 6347)
The assay is described as follows: BSK_4H_MCP1: BioMAP Diversity Plus: 4H Assay for Monocyte Chemoattractant Protein-1 (MCP1) Biomarker Activity (AID 2283018). The conditions noted are these: primary human endothelial cells (HUVEC); actives raise or lower the signal. As to the method:
BSK_4H is a cell-based, multiplexed-readout assay that uses umbilical vein endothelium, a human vascular primary cell, with measurements taken at 24 hours after chemical dosing in a 96-well plate.BSK_4H_MCP1 is an assay component measured in the BSK_4H assay. It measures MCP-1 antibody related to regulation of gene expression using ELISA technology.Data from the assay component BSK_4H_MCP1 was analyzed into 1 assay endpoint. This assay endpoint, BSK_4H_MCP1, was analyzed with bidirectional fitting relative to DMSO as the negative control and baseline of activity. Using a type of binding reporter, gain or loss-of-signal activity can be used to understand changes in the signaling as they relate to the gene CCL2. Furthermore, this assay endpoint can be referred to as a primary readout, because this assay has produced multiple assay endpoints where this one serves a signaling function. To generalize the intended target to other relatable targets, this assay endpoint is annotated to the cytokine intended target family, where the subfamily is chemotactic factor.
The levels of cell surface (or secreted, indicated by the prefix "s") biomarker endpoints were measured by ELISA. Overt cytotoxicity to cells in confluent adherent cultures (all systems other than the BT system) was assessed by measuring total protein levels using sulforhodamine B (SRB) staining in parallel cultures at the time of biomarker measurements, indicated as SRB endpoints. For proliferation assays for adherent cell types, individual cell types are cultured at sub-confluence and relative cell numbers quantified by SRB staining at time points optimized for each system (48 h: 3C and CASM3C systems; 72 h: BT and HDF3CGF systems; 96 h: SAg system). SRB was performed by staining cells with 0.1% SRB after fixation with 10% TCA and reading wells at 560 nm.Viability and proliferation of PBMC (T cells) was quantified by Alamar Blue reduction for the SAg and BT systems. For PBMC viability (referred to as PBMC Cytotoxicity within the assay endpoint names), cells were plated (75,000/well in a 96-well plate) and then chemical samples added for 1 h before addition of activators, SEB and TSST-1 (20 ng/mL final concentration each). Cells were incubated for 90 h. Then, Alamar Blue (20 uL/well) (Invitrogen, Cat DAL1100) was added for 6 h, and the plates were read with a fluorescence microplate reader at 546/580 nm (excitation/emission). For PBMC proliferation, cells were plated and activated as above but incubated for only 16 h prior to addition of Alamar Blue. Plates were read after 6 h.
Take `CC1(C)[C@H](C(=O)O[C@H](C#N)c2cccc(Oc3ccccc3)c2)[C@@H]1C=C(Br)Br`: the outcome was inactive and the AC50 is 0.252 µM (active).

Consider `CCc1cc(C)cc(CC)c1-c1c(OC(=O)C(C)(C)C)n2n(c1=O)CCOCC2`, for which the result was inactive.

On to `O=P1(NCCCl)OCCCN1CCCl` (stereo not given), for which the result was inactive.

Regarding `COc1ccc(CO)cc1`, the outcome was inactive.

On to `CC(C)(c1cc(Cl)c(O)c(Cl)c1)c1cc(Cl)c(O)c(Cl)c1`, for which the AC50 is 20 µM (active).

In the case of `Clc1ccc(-c2ccccc2)cc1`, the AC50 was 27.5 µM (active).

On to `O=[N+]([O-])C=Cc1ccccc1`, for which the AC50 is 8.93 µM (active).

`Oc1ccc(C2(c3ccc(O)cc3)c3ccccc3-c3ccccc32)cc1`: the AC50 was 13.2 µM (active) and 11.4 µM (active).

In the case of `CCCOC(=O)c1ccccc1C(=O)OCCC`, the result was inactive.

As to `O=[N+]([O-])O`, the outcome was inactive.

With `Nc1ccc(-c2ccc(N)c(N)c2)cc1N`, the AC50 is 20 µM (active).

Regarding `O=C(O)CCCc1ccc(N(CCCl)CCCl)cc1`, the result was inactive.

With `O=c1[nH]c(Cl)c(Cl)cc1Cl`, the result was inactive.

Consider `c1ccc(Nc2ccc3ccccc3c2)cc1`, for which the AC50 was 30.7 µM (active).

In the case of `O=C1C=CC(=O)C=C1`, the AC50 is 33.4 µM (active) and the result was inactive.

Regarding `CC(C)(C)C(O)C(Oc1ccc(-c2ccccc2)cc1)n1cncn1` (stereo not given), the AC50 is 31.8 µM (active).

For the compound `O=C1C(Cl)=C(Cl)C(=O)C(Cl)=C1Cl`, the AC50 is 12.3 µM (active).

In the case of `Oc1cc(Cl)ccc1Cl`, the outcome was inactive.

Consider `CNC(=O)Oc1cc(C)c(SC)c(C)c1`, for which the result was inactive.

On to `C=CC(=O)OCC(CC)CCCC` (stereo not given), for which the result was inactive.

As for `N#CCCCCC#N`, the result was inactive.

Regarding `CCC(C)c1cc([N+](=O)[O-])cc([N+](=O)[O-])c1OC(=O)C=C(C)C` (stereo not given), the AC50 was 5.34 µM (active).

With `O=c1c2ccccc2c(=O)c2c1cc(Cl)c1[nH]c3c([nH]c12)c(Cl)cc1c(=O)c2ccccc2c(=O)c13`, the result was inactive.

In the case of `COC(C)(C)CCC[C@H](C)C/C=C/C(C)=C/C(=O)OC(C)C`, the AC50 is 29.8 µM (active).

On to `CC(C)CCCCCCCOC(=O)c1ccccc1C(=O)OCCCCCCCC(C)C`, for which the outcome was inactive.

With `CCCCCCCCCCCC#N`, the AC50 was 20.6 µM (active).

On to `CC(C)COP(=O)(OCC(C)C)OCC(C)C`, for which the outcome was inactive.

With `CC(=O)/C=C/c1ccccc1`, the result was inactive.

In the case of `CCCC[N+](CCCC)(CCCC)CCCC`, the result was inactive.

For `CC(C)CCCCCCCOP(=O)(Oc1ccccc1)Oc1ccccc1`, the AC50 is 4.92 µM (active).

Consider `CC(C)(C)C(=O)CCl`, for which the outcome was inactive.

As to `COCC(=O)N(c1c(C)cccc1C)N1CCOC1=O`, the result was inactive.

As for `O=S(=O)(c1ccccc1)c1ccccc1`, the outcome was inactive.

`Cc1ccc(OP(=O)(Oc2ccc(C)cc2)Oc2ccc(C)cc2)cc1` (tested in a mixture with another compound): the AC50 was 2.31 µM (active).

For the compound `O=[N+]([O-])c1ccc(Cl)cc1`, the outcome was inactive.

On to `C=CCN(CC=C)C(=O)C(Cl)Cl`, for which the result was inactive.

Turning to `[Cd+2].[Cl-].[Cl-]`, the result was inactive.

Regarding `O=C(CCl)c1ccccc1`, the AC50 is 5.41 µM (active).
